The list is not random: actives were taken first. Their share in the collection is about 13%.
A350 fluor: A350 region autofluorescence; Compound autofluorescence, 340/450 nm, Alexa 350 dye-equivalents; hits give high values; max dye-equivalent concentration, M; 59,000 compounds, 11% hits; AID 590; in the data active means max dye-equivalent concentration above about 10 nM; inconclusive means mostly about 1.1 nM to 9.6 nM
HSD17B inhib: blocks hydroxysteroid 17-beta dehydrogenase activity; recombinant HSD17B10, NADH fluorescence kinetic; Q99714; Potency, µM (highest dose often 57.1 µM), for the others: at the highest dose activity change, negative = inhibition, most hits filed as inhibitors; 75,000 compounds, 7.6% hits; AID 893;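 further: the protocol describes HADH2 (HSD17B10) and not the HSD17B4 of the title; potency means the concentration at half of the fitted maximal effect; on the % scale 0 is the no-effect control and ±100 the full control effect; nearly all actives have a fitted effect of over 70% in size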
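20 nM HADH2, pH 9.0 Tris/Tween; cpd preinc 15 min RT; start w/ 1 mM NAD+ + 90 uM b-hydroxybutyryl-CoA; kinetic fluor ex360/em450 q30s x 4 min; delta last-first.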
AID923: qHTS Assay for Allosteric/Competitive Inhibitors of Caspase-1: Spectroscopic Profiling in AFC Spectral Region; compound fluorescence, AFC spectral region (405/520 nm); Potency, µM (doses to about 57.5 µM), for inactives: at the highest dose fluorescence increase, most hits filed as activators; 75,000 compounds, 1.1% hits; further: potency means the concentration at half of the fitted maximal effect; 0% is about no effect
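Compound autofluorescence profiled at 405 nm ex/520 nm em during kinetic caspase 1 run (50 nM enzyme, 5 uM Ac-WEHD-AFC, HEPES pH 7.5, 10 mM DTT). Titration up to 57 uM; baseline from regression intercept, normalized to AFC standard curve.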
4MU fluor: compound fluoresces in the 4-MU spectral region; compound autofluorescence, 340/450 nm, 4-MU equivalents; hits give high values; max dye-equivalent concentration, M; 59,000 compounds, 11% hits; in the data active means max dye-equivalent concentration above about 10 nM; inconclusive means mostly about 1.1 nM to 9.6 nM
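Compounds in 100 mM Tris, pH 8.0, sat 15 min at room temperature before fluorescence was read at 340 nm excitation/450 nm emission; a per-plate six-point 4-MU standard curve converted signals to dye-equivalent concentration at each compound concentration.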
HADH2 inh: blocks human hydroxyacyl-CoA dehydrogenase type II. Potency, µM (series often up to 57.1 µM), for inactives: at the highest dose activity change, negative = inhibition, usual class: inhibitors. recombinant HADH2, NADH fluorescence, beta-hydroxybutyryl-CoA. 73,000 compounds, 3.4% hits; further: potency means the concentration at half of the fitted maximal effect; on the % scale 0 is the no-effect control and ±100 the full control effect; nearly all actives have a fitted effect of over 60% in size
Target sequence (Q99714 whole entry, looked up, one chain of several): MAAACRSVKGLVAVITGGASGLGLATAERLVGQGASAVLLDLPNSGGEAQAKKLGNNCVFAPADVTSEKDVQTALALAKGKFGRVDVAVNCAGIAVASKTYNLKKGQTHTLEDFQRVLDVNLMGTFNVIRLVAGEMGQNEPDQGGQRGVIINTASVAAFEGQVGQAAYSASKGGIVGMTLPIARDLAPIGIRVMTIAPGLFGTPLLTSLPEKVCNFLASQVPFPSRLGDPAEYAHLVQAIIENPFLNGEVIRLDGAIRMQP
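NADH fluorescence (ex 360/em 450 nm) read every 30 s for 4 min; activity taken as last-minus-first time point difference. Enzyme 20 nM, NAD+ 1 mM, beta-hydroxybutyryl-CoA 90 uM, pH 9.0 Tris buffer.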
PK Bst: alters activity of Bacillus stearothermophilus pyruvate kinase. AID 361. Potency, µM. 51,000 compounds, 1.2% hits. purified pyruvate kinase, luminescence ATP production; ribose 5-phosphate activator present at AC10; in the data active means potency below about 11 µM; inconclusive means mostly about 12 µM to 25 µM;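 the screen sought inhibitors and activators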;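 further: potency means the concentration at half of the fitted maximal effect; scaled between full activation by ribose 5 phosphate and full inhibition by luteolin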
Starred values were filed as active, the others as inactive; i = inactive; ? = inconclusive; / = no result given; ! = not confirmed by another sample; [ ] = dose if it differs, or a comment. Unless noted, the call rests on the fitted dose curve; in most records, active means well fitted curve in the direction sought with a large enough effect; inconclusive means small, poorly fitted or top-dose-only effect, or another doubt; inactive means no such curve, though single readings can be large; an effect the other way counts as inactive or inconclusive.

SMILES	A350 fluor	HSD17B inhib	AID923	4MU fluor	HADH2 inh	PK Bst
COCCn1c(=O)[nH]c2cc(C(=O)NC3CCCCCC3)ccc2c1=O	/	25.1µM*	-1.0%	/	20.0%	/
CC(CC(=O)O)(CC(=O)O)C(=O)O	i	2.1%[11.4 µM]	1.1%[11.5 µM]	i	10.6%[11.4 µM]	/
COc1ccc2[nH]cc(C(=O)CN3CCCC(C)C3)c2c1 (stereo not given)	i	-3.9%	-1.3%	i	5.2%	>57
N=C(C[C@@H](O)COc1ccccc1-c1ccccc1)N1CCCCC1	/	14.0%	0.0%	/	7.6%	/
CCC(C)c1ccc(O)c(NC(=O)c2ncn[nH]2)c1 (stereo not given)	i	-1.9%	-2.0%	i	-9.9%	>57
COC(=O)c1cc(-c2c(C)oc3cc(OC)ccc3c2=O)c(C)o1	i	20.9%	-0.2%	i	3.5%	>57
CC(C)(C)c1nnc2sc(SCC(=O)c3cccs3)nn2c1=O	i	-6.2%	0.2%	i	?	>57
C[C@]12C=CC(=O)C=C1CCC1C2C(O)C[C@]2(C)C1CC[C@]2(O)C(=O)CO (stereo not given in full)	/	?	-1.5%	/	/	/
COC(=O)C1=C(C)C(c2cccs2)NC(=O)N1C (stereo not given)	i	2.3%	0.6%	i	-2.6%	>57
COc1ccc(-c2nn3c(-c4ccccc4)nnc3s2)cc1	i	?	1.2%	i	17.7%	3.39*
COCCNC(=O)C(c1ccc(C)o1)N(C(=O)c1snc(C(N)=O)c1N)c1cccc(C)c1 (stereo not given)	1.44e-07M*	31.6µM*	7.2%	1.7e-07M*	1.2%	>57
CC(C)(CO)[C@H](O)C(=O)NCCC(=O)O	i	-1.7%[25.6 µM]	2.9%[25.7 µM]	i	1.9%[25.6 µM]	/
CCOC(=O)CC(=O)CSc1[nH]c(=O)cc(C)c1C#N	i	/	/	i	/	>25.6
CCOC(=O)C1(C(F)(F)F)N=C(c2cccnc2)OC(N2CCOCC2)=N1 (stereo not given)	i	8.3%	-3.0%	i	-2.7%	>57
Cc1cc(C)n(-c2nc3sc4c(c3c3nnc(SC(C)C)n23)CC(C)(C)OC4)n1	2.88e-08M*	?	3.2%	2.21e-08M*	2.3%	>57
OC[C@H]1O[C@@H](n2cnc3cncnc32)[C@H](O)[C@@H]1O	/	0.1%	-1.3%	/	/	/
O=C(c1cnccn1)N1CCC2(CC1)CN(c1ncccn1)C2	i	31.6µM*	-0.1%	i	-26.9%	/
Nn1c(SCC(=O)Nc2cccc(F)c2)nnc1C1CCCCC1	?	2.3%	1.0%	i	-0.3%	>57
c1ccc2c(c1)CCN(c1nc3cc4c(cc3s1)OCCO4)C2	i	31.6µM*	-0.5%	i	?	0.439*
Fc1cccc(F)c1C(Nc1nncs1)Nc1nncs1	i	5.7%[11.4 µM]	-3.4%[11.5 µM]	i	3.5%[11.4 µM]	/
CCOC(=O)C1CCCN(C(=O)c2ccccc2NC(C)=O)C1 (stereo not given)	i	5.7%	-0.7%	i	-8.2%	>57
CCOC(=O)c1oc2ccccc2c1NC(=O)c1ccc(S(=O)(=O)N2CCCC2)cc1	4.75e-08M*	25.1µM*	-1.7%	3.62e-08M*	17.1%	>57
Cn1cc(C(=O)NCCN2CCN(c3ccccc3F)CC2)c2c3ccccc3n(C)c2c1=O	1.02e-07M*	?	-0.7%	9.71e-08M*	8.4%	>57
CC[N+](CC)(CC)CCOc1cccc(OCC[N+](CC)(CC)CC)c1OCC[N+](CC)(CC)CC	1.32e-08M*!	-4.1%[25.6 µM]	-3.8%[25.7 µM]	1.02e-08M*!	-7.9%[25.6 µM]	/
CC(C)Cn1cc(C(=O)N2CCN(c3ccccn3)CC2)c2c3ccccc3n(C)c2c1=O	7.09e-08M*	31.6µM*	-2.1%	6.63e-08M*	?	>57
SMILES	A350 fluor	HSD17B inhib	AID923	4MU fluor	HADH2 inh	PK Bst
COc1ccccc1CN1CC2(CCN(C(=O)c3cccc(F)c3)CC2)C1	i	6.3%	1.2%	i	-3.5%	/
COCc1cc(C)nc(NC2CCCCC2)c1C#N	1e-06M*	25.1µM*	-0.6%	8.4e-07M*	-193.3%	>57
COc1ccc(S(=O)(=O)NCc2ccc(C(=O)N3CCN(c4ccccn4)CC3)cc2)cc1	i	-2.2%	-0.5%	i	2.6%	>57
Cc1sc2ncnc(-n3cnc4ccccc43)c2c1C	?	31.6µM*	-1.2%	?	-4.0%	>57
CCOc1cccc(-c2nnc3sc(-c4cc(OC)c(OC)cc4OC)nn23)c1	5.13e-08M*	2.8%	0.0%	4.4e-08M*	5.1%	>57
CC1(C)OCC(CSC2=C(SCC3COC(C)(C)O3)C(=O)c3ncccc3C2=O)O1 (stereo not given)	/	-11.5%	8.1%	/	?	/
Cc1ccc(-n2ncc3c(=O)n(CC#N)cnc32)cc1C	i	-1.5%	0.3%	i	10.8%	>57
Cc1cc(C)nc(N2CCN(c3nc(C)cc(C)n3)CC2)n1	3.26e-08M*	-1.0%	-0.3%	2.64e-08M*	4.8%	>57
CCCCN(C)CCCNC(=O)c1ccc(N2CCCC2=O)cc1	?	-1.4%	0.8%	1.04e-08M*	21.5%	>57
Cc1cnc(CNc2ncnc3ccc(-c4c(C)noc4C)cc23)cn1	?	-3.9%	3.4%	i	10.8%	/
CCOc1ccc(-c2nc(C#N)c(NCc3ccc4c(c3)OCO4)o2)cc1	/	7.94µM*	-2.4%	/	-162.8%	/
CCCCCOc1ccc(/C=c2\sc3ncnn3c2=O)cc1	?	13.8%	0.0%	i	-0.7%	/
O=c1cc(C(F)F)oc2c1ccc1ccccc12	/	25.1µM*	0.8%	/	9.5%	/
C(=N\n1cnnc1)/c1cccc(Oc2ccccc2)c1	i	/	/	i	/	>25.6
Cc1cnc(CNc2ncncc2-c2cccnc2)cn1	i	0.2%	0.3%	i	?	/
c1csc(CSc2nc3ccccc3s2)c1	i	-7.9%	-0.5%	i	25.1µM*	>57
c1cncc(-c2nc(-n3ccnc3)c3ccccc3n2)c1	i	0.6%	2.3%	i	-3.9%	/
CC1=C(C(=O)OCC(C)C)C23C(=O)c4ccccc4C2(O1)OC(N)=C3C#N (stereo not given)	i	2.7%	-2.8%	i	-23.6%	>57
CC[N+](C)(C)Cc1ccccc1Br	1.67e-08M*!	3.7%	-1.4%	2.02e-08M*!	-4.7%	>11.4
CN(c1nc2c(c(=O)n(C)c(=O)n2C)n1CC(=O)c1ccccc1)C1CCCCC1	i	8.8%	1.7%	i	10.7%	>57
N#Cc1ccc2ccn(CC(=O)NC3CCCCCC3)c2c1	i	31.6µM*	2.2%	i	-8.7%	>57

Screening data (PubChem)
